# Shown are actives, neighbours in structure and some others; about 12% of the full set was active somewhere.
# Sm TGR inh: S. mansoni TGR enzyme inhibition; 360,000 tested, 3% active; Potency, µM (top dose mostly 114 µM), without a hit: at the top dose activity change, negative = inhibition, usual class: inhibitors; Q962Y6; purified TGR, DTNB reduction, TNB absorbance 405 nm; also: % is scaled to controls: 0 for no effect and ±100 for the full control effect; nearly all actives have a fitted effect of over 60% in size
#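 First, TGR (20 nM dispensed) and NADPH were mixed with compound. Second, a 15 min room-temperature incubation followed. Third, further NADPH and then DTNB were added to start the reaction. Finally, TNB absorbance was monitored kinetically.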
# Pf growth 48h: inhibits P. falciparum growth in the first generation, 48 h | P. falciparum luciferase growth in erythrocytes, 48 h | Potency, µM (series often up to 28.7 µM), for inactives: top-dose activity change, negative = inhibition, most hits filed as inhibitors | 310,000 tested, 5.9% active | AID 504832; also: % is scaled to controls: 0 for no effect and ±100 for the full control effect
#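 Luciferase-expressing parasites in RBCs, 2% Hct / 0.1% parasitemia final; RPMI 1640 + 0.5% Albumax; 37 C, 5% CO2, one generation; luminescence read-out, lower signal = inhibition.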
# SARS PLpro yeast: blocks SARS-CoV papain-like protease in a yeast assay. Potency, µM (doses to about 32.9 µM), for the others: at the highest dose activity, positive = growth rescue, actives largely listed as activators. S. cerevisiae expressing SARS-CoV PLpro, growth rescue. 330,000 tested, 0.19% active; calls by dose curve; also: 0% is about no effect; nearly all actives have a fitted effect of over 55% in size
# Pf growth 96h: P. falciparum growth inhibition at 96 hour, primary screen for plastid delayed-death inhibitors | P. falciparum luciferase reporter growth, 96 h | Potency, µM (highest dose often 28.7 µM), without a hit: at the highest dose activity change, negative = inhibition, hits mostly inhibitors | 320,000 tested, 6.9% active; also: % is scaled to controls: 0 for no effect and ±100 for the full control effect
#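 Delayed-death screen, second-generation endpoint: infected erythrocytes, 2% hematocrit, 0.05% parasitemia final; 96 hours at 37 C, 5% CO2; luciferase detection reagent; luminescence decrease equals reduced growth.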
# The depositor's hits bear a star; u = inconclusive; x = no result shown; [ ] = dose if it differs, or a comment. Unless noted, calls follow the shape of the dose curve; as a rule, active = well fitted curve in the direction sought with a large enough effect; inconclusive = small, poorly fitted or top-dose-only effect, or another doubt; inactive = no such curve, though single readings can be large; an effect the other way counts as inactive or inconclusive. Potency is read from the fitted curve at half-maximal effect.
SMILES,Sm TGR inh,Pf growth 48h,SARS PLpro yeast,Pf growth 96h
Cc1ccc(S(=O)(=O)N2CCOCC2)cc1NC(=O)CSc1nc2ccccc2c(=O)n1Cc1ccccc1,-5%,u,u,5.2µM*
O=S(=O)(c1ccc(SCc2ccccc2)nc1)N1CCCC1,6%,-1%,-6%,-21%
Oc1ccc(Nc2nc(N3CCCC3)c3ccccc3n2)cc1,-23%,0.47µM*,-7%,7%
COC(=O)[C@@]1(Cc2ccc(F)cc2)[C@H]2c3cc(C(=O)N(C)C)n(CCSCCO)c3C[C@H]2CN1C(=O)c1ccccc1,-26%,6.6µM*,6%,13µM*
Cc1cc(C)c(O)c(N)c1,3.2µM*,u,-5%,2.3µM*
COC(=O)c1c(-c2ccc(SC)cc2)sc2ccccc12,-12%,u,-2%,5.9µM*
CCC(=O)NCCC1CCc2ccc3c(c21)CCO3 (stereo unspecified),x,-1%,x,-18%
O=C(Nc1ccc(N2CCCC2)c(Cl)c1)c1ccc(Br)o1,0%,4.7µM*,-1%,4.7µM*
O=C(COc1ccccc1)NC1CC(=O)N(c2ccc3c(c2)OCCO3)C1 (stereo unspecified),-1%,x,x,x
CCCCOc1ccc(CN2CCCCC2)cc1,0%,18%,3%,-18%
Cc1ccc(N2CC(NC(=O)c3ccccc3C(F)(F)F)CC2=O)cc1C (stereo unspecified),7%,x,x,x
CC(=O)c1ccc2c(c1)N(CCCN1CCN(CCO)CC1)c1ccccc1S2,x,13µM*,x,13µM*
CN(C)c1cc(Nc2ccc(O)cc2)c([N+](=O)[O-])c2nonc12,0%,55%,6%,36%
COc1ccc(Nc2nc(N3CCCC3)nc3ccccc23)c(OC)c1,-4%,6.6µM*,-4%,x
CCC1(c2ccccc2)C(=O)NCNC1=O,10%,5%,0%,-9%
CCC1=Nc2cc(C(=O)NCCN(CC)CC)ccc2Sc2ccccc21,0%,x,x,x
CCCC(=O)NC(C)c1nc2ccccc2[nH]1 (stereo unspecified),4%,0%,10%,39%
CCOc1ccc(NC(=O)N2CCOc3ccccc32)cc1,-3%,x,x,x
COc1ccc(O)c(C(=O)c2cc(C#N)c(=O)n(-c3ccc(Cl)cc3)c2)c1,-18%,7.4µM*,0%,5.9µM*
Cc1ccc(C(c2nnnn2CS(=O)(=O)c2ccc(C)cc2)N2CCN(c3ncccn3)CC2)cc1 (stereo unspecified),-10%,4.1µM*,14%,u
COc1ccc(CCNC(=O)CSc2ccc(-c3ccco3)nn2)cc1OC,18µM*,-14%,-5%,-12%
COC(=O)C1=C(c2ccccc2OCc2ccccc2)C[C@@H]2CC[C@H]1N2C(=O)NCCc1ccc(F)cc1,1%,10µM*,4%,u
COc1ccc(C(=O)N2CCCC(CCC(=O)N3CCN(c4ccccn4)CC3)C2)cc1 (stereo unspecified),7%,u,-2%,-10%
Cc1ccc(C(C(=O)NC2CCCC2)N2CCc3ccccc32)cc1 (stereo unspecified),0%,x,6%,u
Cc1cccc(C(=O)N/C(=C\c2ccco2)C(=O)N2CCCC2)c1,-4%,10%,7%,23%
SMILES,Sm TGR inh,Pf growth 48h,SARS PLpro yeast,Pf growth 96h
CCOc1ccccc1NC(=O)C1CCCN1S(=O)(=O)c1ccc2nc(-c3ccccc3)[nH]c2c1 (stereo unspecified),5%,x,x,x
COc1ccc(N2CCCC2)c(NC(=O)c2ccc(Br)o2)c1,45µM*,-13%,-4%,16%
Cc1ccc(S(=O)(=O)N2CCOCC2)cc1N/N=C(\C#N)c1nc2ccccc2[nH]1,-2%,u,0%,3.3µM*
COc1ccc(NC(=O)CN2C(=O)CC(c3ccco3)Sc3ccccc32)cc1OC (stereo unspecified),-5%,x,x,x
Cc1ccc(C(C)C)c(OCc2ccc(C(=O)N/N=C/c3ccc(O)cc3O)cc2)c1,1%,2.6µM*,3.2µM*,u
CN(C(=O)COC(=O)/C=C/c1cn(-c2ccccc2)nc1-c1ccc2c(c1)OCCO2)C1CCS(=O)(=O)C1 (stereo unspecified),10%,u,0%,12µM*
COc1cccc(CC2(CO)CCCN(Cc3[nH]c4ccc(C)cc4c3C)C2)c1 (stereo unspecified),1%,9.3µM*,-1%,5.9µM*
O=C(O)COc1ccc2c(c1)O/C(=C\c1cccs1)C2=O,10%,11%,-3%,19%
Cc1cccc(N(Cc2ccccc2)C(=O)CN2C(=O)NC3(CCCCC3C)C2=O)c1 (stereo unspecified),-1%,u,1%,12µM*
COc1ccc(NC(=O)c2noc3c2CSc2ccccc2-3)cc1Cl,7%,x,x,x
O=S(=O)(NC1CC(NS(=O)(=O)OCC(Cl)(Cl)Cl)C2CCCCC12)OCC(Cl)(Cl)Cl (stereo unspecified),79µM*,10%,6%,u
CCCn1c(NCc2ccc3c(c2)OCO3)nc2ccccc21,89µM*,-28%,1%,u
Clc1ccc(CN(Cc2ccccc2)C(c2cccs2)c2nnnn2C2CCCC2)cc1 (stereo unspecified),1%,12µM*,x,u
Cc1ccc(Nc2nc(N)nc(CCl)n2)cc1,11µM*,u,0%,u
Cc1ccc(S(N)(=O)=O)cc1NC(=O)C(c1ccccc1)c1ccccc1,0%,-3%,-1%,u
c1ccc(C2CCCN(Cc3nc(CC4CC4)no3)CC2)cc1 (stereo unspecified),-17%[57.1 µM],u,-1%,27%
COC(=O)c1cc(NC(=O)c2oc(=O)c3ccccc3c2-c2ccccc2)cc(C(=O)OC)c1,-1%,x,x,x
C=CCNC(=S)N1CCN(CCN=CC2=C(O)CC(c3cccs3)CC2=O)CC1 (stereo unspecified),-7%,x,-1%,-35%
Cc1ccccc1OCC(=O)NNC(=O)c1cc(S(=O)(=O)N2CCOCC2)ccc1N1CCCC1,-1%,u,2%,19%
CC1=NN(c2ccccc2)C(=O)/C1=C\c1cc(C)n(C)c1C,7%,u,4%,9.3µM*
COc1cccc(CNC(=O)CCC2CCCN(C(=O)c3ccc(OC)o3)C2)c1 (stereo unspecified),0%,-13%,0%,23%
Cc1ccccc1C(=O)Nc1ccccc1C(=O)OCc1cc(=O)n2ccsc2n1,0%,x,x,x
O=C(COC(=O)c1ccccn1)NCCc1ccc(Cl)cc1,x,x,-3%,x
Cc1ccc2nc(NC(=S)NC(=O)c3ccc(OC(C)C)cc3)sc2c1,0.71µM*,u,-41%,u
O=C(CCCN1C(=O)/C(=C/c2cccs2)SC1=S)NNC(=O)c1cccnc1,0%,u,2%,15µM*
CCOc1ncccc1C(=O)OCC(=O)Nc1nnc(-c2ccccc2)o1,6%,u,4%,-28%
CC(C)Oc1ccc(C(=O)NC(=S)Nc2ccc(Cl)c(C(=O)O)c2)cc1,40µM*,u,2%,75%
O=C(Nc1ccc(Br)cc1F)c1cc(S(=O)(=O)NC2CCCCC2)ccc1F,6%,x,x,x
CCN(CC(=O)Nc1ccc(OC)cc1)C(=O)Cc1ccc(OC)c(S(=O)(=O)N2CCOCC2)c1,-14%,-24%,4%,-26%
